High-throughput results (PubChem)
MITF inhib = MITF inhibition | AID 2240 | TRPM1 promoter luciferase, luminescence, 24 h | inhibition, % (no concentration beside the values) | 37,000 compounds, 0.28% hits; in the data active = inhibition above about 85%; inconclusive = no clear call, values can overlap the other calls; inactive = below about 68%;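 also: human melanocyte line stably carrying TRPM1 promoter luciferase reporter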
Hedgehog inh = blocks Sonic Hedgehog signaling | Shh-LIGHT2 Gli-luciferase reporter, 30 h | inhibition, % (concentration not given with the values) | 22,000 compounds, 2.1% hits;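 active = mean inhibition across valid replicates above about 65%, limit read from the data; inconclusive = mean under the limit, yet half or more replicates past it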;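 also: pathway switched on by Shh-conditioned medium diluted 1 in 25 in low serum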
NOMO-1 viab = STK33 inhibitor candidate reducing NOMO-1 cell viability | NOMO-1 AML viability, CellTiter-Glo luminescence, 72 h | inhibition, % (no concentration beside the values) | 37,000 compounds, 7.5% hits | AID 2330; in the data active = inhibition above about 80%; inconclusive = no clear call, values can overlap the other calls
An asterisk follows results filed as active; ? = inconclusive; nt = no result shown. The list is not random: actives were taken first. Their share in the collection is about 8.1%.

SMILES | MITF inhib | Hedgehog inh | NOMO-1 viab
C[C@H](CO)N1C[C@H](C)[C@H](CN(C)Cc2ccc(Oc3ccccc3)cc2)Oc2c(NC(=O)Nc3ccccc3)cccc2C1=O | -1.3 | -63.9 | 73.1
C[C@@H]1CN([C@H](C)CO)C(=O)c2cc(NC(=O)Cn3cnnn3)ccc2O[C@@H]1CN(C)S(=O)(=O)c1ccc(Cl)cc1 | -2.9 | -5.6 | 3.2
CC(C)(C)c1ccc(OC(=O)CCN2C(=O)C3C4C=CC(C5CC45)C3C2=O)cc1 (centres undefined) | -3.1 | nt | 28.3
Cc1sc2ncnc(NCCCN3CCOCC3)c2c1-c1ccccc1 | -1.8 | nt | 18.6
C[C@@H]1CN([C@@H](C)CO)C(=O)c2cc(NC(=O)Nc3ccc(C(F)(F)F)cc3)ccc2O[C@H]1CN(C)Cc1ccc(Cl)c(Cl)c1 | 26.6 | 26.7 | 115.5*
COc1cc2c(c(O)c1OC)C(=O)CC(c1ccc(O)cc1)O2 (centres undefined) | -19.2 | 33.0 | 20.2
C[C@H](CO)N1C[C@H](C)[C@H](CN(C)Cc2ccc(C(=O)Nc3ccccc3N)cc2)Oc2c(NC(=O)c3ccncc3)cccc2C1=O | -10.2 | nt | 51.3
C[C@H](CO)N1C[C@H](C)[C@@H](CN(C)S(C)(=O)=O)Oc2c(NC(=O)CCCCCC(=O)Nc3ccccc3N)cccc2C1=O | -13.4 | nt | 25.0
C[C@@H]1CN([C@@H](C)CO)C(=O)c2cccc(NC(=O)CCCCCC(=O)Nc3ccccc3N)c2O[C@H]1CN(C)S(=O)(=O)c1ccc(F)cc1 | -9.5 | nt | 28.8
COc1cccc(OCC(=O)Nc2ccc(-c3nc4ccccc4[nH]3)cc2)c1 | -21.7 | nt | 1.3
C[C@@H]1CN([C@H](C)CO)C(=O)c2cc(NC(=O)Nc3ccccc3)ccc2O[C@@H]1CN(C)Cc1ccc(C(F)(F)F)cc1 | 22.5 | nt | 57.7
CC(C)(C)c1ccc(OCC(N)=NC(=O)c2ccc(OC(F)(F)F)cc2)cc1 | -8.6 | nt | 135.5*
O=C(COc1ccc(Br)cc1Cl)Nc1ccccc1CO | -13.2 | nt | 15.7
O=C(Nc1ccccc1C(=O)O)c1cccc(S(=O)(=O)Nc2cccc(Br)c2)c1 | 8.2 | nt | -5.2
Cc1ccc(-n2nc3ccc(NC(=O)COc4cccc(C)c4)cc3n2)cc1 | -27.4 | nt | 29.6
CCCc1c(C(=O)O)c(O)cc2c1C(=O)c1c(O)cccc1C2=O | 8.3 | 0.3 | 57.4
C[C@@H]1CN([C@H](C)CO)C(=O)c2cccc(NC(=O)Nc3ccc4c(c3)OCO4)c2O[C@H]1CN(C)C(=O)Nc1ccc2c(c1)OCO2 | -2.7 | 18.5 | -11.2
COc1ccc(NC(=O)Nc2ccc3c(c2)C(=O)N([C@@H](C)CO)C[C@H](C)[C@H](CN(C)C(=O)Nc2c(C)noc2C)O3)cc1 | -9.0 | -11.3 | -0.9
Cc1ccc(N(CC(O)Cn2c3ccccc3c3ccccc32)S(C)(=O)=O)c(C)c1 (centres undefined) | 3.6 | nt | 89.9*
Cc1ccc(OCC(=O)Nc2cccc(C(=O)O)c2)c(Br)c1 | 86.6* | nt | 19.2
C/C=C/C/C=C/CCC(=O)[C@H]1O[C@H]1C(N)=O | 101.1* | 77.9* | 113.9*
Cc1cc(C)cc(NC(=O)CN(c2ccc(Cl)cc2Cl)S(C)(=O)=O)c1 | -8.8 | nt | -1.0
COC(=O)CN(c1cccc(C)c1)S(=O)(=O)c1ccc(Cl)c(Cl)c1 | -7.7 | nt | 8.4
C[C@@H]1CN([C@@H](C)CO)C(=O)c2cccc(NC(=O)c3cnccn3)c2O[C@@H]1CN(C)Cc1ccc(C(=O)O)cc1 | -5.0 | -61.7 | 21.4
COc1ccc(NC(=O)Nc2ccc3c(c2)CC(=O)N([C@@H](C)CO)C[C@H](C)[C@H](CN(C)Cc2ccccc2)O3)cc1 | 2.2 | nt | 20.9
SMILES | MITF inhib | Hedgehog inh | NOMO-1 viab
COc1ccc(S(=O)(=O)Nc2cccc3c2O[C@@H](CN(C)C(=O)NC2CCCCC2)[C@@H](C)CN([C@H](C)CO)C3=O)cc1 | 32.4 | 66.1* | 114.0*
C[C@@H]1CN([C@@H](C)CO)C(=O)Cc2cc(NC(=O)CCN3CCOCC3)ccc2O[C@@H]1CN(C)Cc1ccc(C(=O)Nc2ccccc2N)cc1 | -10.3 | nt | 28.7
COc1ccc(OC(C)c2nc(-c3cccnc3)no2)cc1 (centres undefined) | -6.6 | nt | -10.0
CC(C)NC(=O)N(C)C[C@@H]1Oc2ccc(NC(=O)C3CC3)cc2CC(=O)N([C@@H](C)CO)C[C@@H]1C | -6.1 | 13.6 | 10.2
CC(=O)Oc1ccc2occ(C(=O)CCN(C)C)c2c1 | -0.2 | 20.6 | 140.4*
COc1ccc(NC(=O)Nc2ccc3c(c2)C(=O)N([C@@H](C)CO)C[C@H](C)[C@@H](CN(C)Cc2ccc(Cl)c(Cl)c2)O3)cc1 | 2.0 | 11.6 | 30.9
Cc1ccc(S(=O)(=O)Nc2ccc3c(c2)CC(=O)N([C@@H](C)CO)C[C@H](C)[C@@H](CN(C)Cc2ccc(C(=O)Nc4ccccc4N)cc2)O3)cc1 | 11.5 | nt | 48.1
CC(=O)Nc1ccccc1NC(=O)COc1ccc(Cl)c(C)c1 | 19.5 | nt | 21.0
COc1ccccc1OC(=O)NC(C)C | -11.4 | -21.5 | -3.7
Cc1ccc(N(C(C)C(=O)Nc2ccc(I)cc2)S(C)(=O)=O)cc1C (centres undefined) | 14.7 | nt | 20.0
COC(=O)C1=CN(c2cccc(C(F)(F)F)c2)C=C(C(=O)OC)C1c1ccsc1 | 14.4 | -4.5 | 18.1
C=CCn1c(=O)c(C(=O)NCCO)c(O)c2ccccc21 | -0.8 | nt | 2.8
O=C(CC1(O)C(=O)N(Cc2ccc(Cl)cc2)c2ccc(Cl)cc21)c1ccccn1 (centres undefined) | 23.6 | nt | 114.6*
N#Cc1cc2c(nc1SCCS(=O)(=O)c1nc3ccccc3s1)CCCC2 | -12.1 | nt | 111.8*
Cc1cccc(OCC(=O)Nc2cccc(-c3nc4cc(Cl)ccc4o3)c2C)c1 | 6.1 | nt | 33.0
CCOC(=O)C1=C(c2ccccc2)NC(=S)NC1CC (centres undefined) | 5.7 | 2.4 | 32.0
Cc1cccc(OCC(=O)NC(=S)Nc2ccc(C)cc2O)c1 | 30.1 | nt | 102.1*
C[C@@H]1CN([C@H](C)CO)C(=O)c2cc(NC(=O)Nc3ccc(F)cc3)ccc2O[C@@H]1CN(C)Cc1ccc(C(=O)Nc2ccccc2N)cc1 | -7.1 | nt | 107.1*
Cc1ccc(NC(=O)C2Cc3ccccc3CN2S(=O)(=O)c2ccc(C)cc2)cc1 (centres undefined) | 38.7 | nt | 36.2
CN1C(=O)C(O)(CC(=O)c2ccccn2)c2cc(Br)ccc21 (centres undefined) | -6.1 | nt | 117.0*
C[C@@H]1CCCCO[C@H](CN(C)CC2CCCCC2)[C@@H](C)CN([C@H](C)CO)C(=O)c2cc(NC(=O)c3ccncc3)ccc2O1 | -1.4 | -19.8 | 18.4
C=C1C(=O)O[C@@H]2CC=C(CCC(C)O)C(C)C[C@@H]12 (some centres undefined) | 10.4 | 5.8 | 121.1*
